According to PubChem BioAssay:
Activity calls are given as the source filed them.

Key:
[1] = small molecules captured by biotinylated probe aFSTL3 – biochemical, small-molecule microarray, fluorescence 635/667, stem cell growth factor project, primary screen (AID 1064); conditions: higher = more signal;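 also: measures binding of the biotinylated anti-FSTL3 antibody to printed compounds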
[2] = binders from COS7 lysate, DM2A8 probe, primary screen, torsin A project, cell lysate, small-molecule microarray, fluorescence 635/667 (AID 1065); conditions: higher = more signal, COS7 lysate expressing mutant human TOR1A
[3] = small molecules captured by biotinylated probe aFGF2 – biochemical, small-molecule microarray, fluorescence 635/667, stem cell growth factor project, primary screen (AID 1067); conditions: higher = more signal;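 also: measures binding of biotinylated aFGF2 protein to printed compounds on slides; z-score merges feature fluorescence and signal-to-noise across triplicate slides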
[4] = small molecules captured by biotinylated probe aFGF10 – biochemical, small-molecule microarray, fluorescence 635/667, stem cell growth factor project, primary screen (AID 1071); conditions: higher = more signal;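 also: score merges 667 nm spot intensity and signal to noise from triplicate slides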
[5] = biological target: Neurogenic locus notch homolog protein 2 (Homo sapiens) (UniProt Q04721); assay: small molecules binding Notch2 protein – biochemical, small-molecule microarray, 635 nm fluorescence, stem cell growth factors, primary screen (AID 1073); conditions: higher = more signal
[6] = biological target: Pro-neuregulin-1, membrane-bound isoform (Homo sapiens) (UniProt Q02297); assay: small molecules binding neuregulin-1 protein – biochemical, small-molecule microarray, fluorescence 635/667, psychiatric disease protein project, primary screen (AID 1075); conditions: NRG1 binding, 635 nm fluorescence, higher = more signal;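 also: score combines 667 nm spot fluorescence with signal to noise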
[7] = test system: Neuregulin-1 EGF-like domain; assay: small molecules binding NRG1 EGF domain – biochemical, small-molecule microarray, 635 nm fluorescence, primary screen (AID 1081); conditions: higher = more signal;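 also: binding of the protein to compounds printed on small-molecule microarray slides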
[8] = FRG1 expression reporter modulators in myotubes – cell-based, C2C12 myotubes, firefly/Renilla luciferase, luminescence, FRG1 inhibition for FSHD, primary screen (AID 1084); conditions: FRG1 promoter luciferase, higher = more signal, called active from +8 up or from −8 down
[9] = small molecules captured by biotinylated probe aFST – biochemical, small-molecule microarray, fluorescence 635/667, stem cell growth factor project, primary screen (AID 1086); conditions: higher = more signal;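 also: score merges 667 nm fluorescence with signal-to-noise of each printed compound spot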
[10] = binders of probe aHhip on microarray, primary screen, stem cell growth factor project, biochemical, small-molecule microarray, fluorescence 635/667 (AID 1087); conditions: higher = more signal;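 also: score merges spot fluorescence at 667nm with spot signal to noise ratio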
[11] = test system: PRMT1 (protein arginine N-methyltransferase 1); assay: small molecules binding arginine methyltransferase PRMT1 – biochemical, small-molecule microarray, 635 nm fluorescence, primary screen (AID 1088); conditions: higher = more signal;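 also: binding of Prmt1 protein to compounds spotted on small-molecule microarray slides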
[12] = growth effects on S. cerevisiae YJM789 – YJM789 clinical isolate, OD600, 24 h, basal, primary screen (AID 1089); conditions: higher = more signal, called active from +8 up or from −8 down;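 also: growth of clinical yeast isolate S. cerevisiae YJM 789 seeded 1000 cells per well; test concentration not given here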
[13] = S. pombe growth modifiers, basal conditions – strain 972, OD600, 24 h, no modulator, primary screen (AID 1090);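 also: basal condition with compound alone and no growth modifier present; test concentration not given here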; conditions: S. pombe 972 growth, higher = more signal, called active from +8 up or from −8 down
[14] = budding yeast growth modifiers under rapamycin – strain BY4716, OD600, 96 h, primary screen (AID 1091); also: test concentration not given here; conditions: S. cerevisiae BY4716 + rapamycin, higher = more signal, called active from +8 up or from −8 down
[15] = biological target: Torsin-1A-interacting protein 2 (Homo sapiens) (UniProt Q8NFQ8); assay: small molecules binding lysate-expressed LULL1 – cell lysate, human LULL1 lysate, 635/667 nm fluorescence, primary screen (AID 1092); conditions: small-molecule microarray, hLULL1 lysate binding, 635 nm fluorescence; higher = more signal;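 also: probe is lysate of COS7 cells overexpressing human LULL1; score merges per-feature 667 nm fluorescence with signal-to-noise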
[16] = optical density change of DRC41 E. coli – strain DRC41, OD650, 24 h, E. coli filamentation project, primary screen (AID 1093);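 also: MC1000 strain lacking acrAB efflux and sulA so SOS filamentation is blocked; test concentration not given here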; conditions: E. coli DRC41 growth, higher = more signal, called active from +8 up or from −8 down
[17] = probe aLefty2 binding to arrayed compounds – biochemical, biotinylated probe, 635/667 nm fluorescence, primary screen (AID 1094); conditions: small-molecule microarray, higher = more signal;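 also: score merges spot fluorescence near 667 nm with spot signal-to-noise ratio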
[18] = test system: Noggin (protein binding on small-molecule microarray); assay: small molecules binding Noggin protein – biochemical, 635/667 nm fluorescence, primary screen (AID 1095); conditions: 635 nm fluorescence, higher = more signal;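 also: score merges 667 nm feature fluorescence with signal to noise over triplicate slides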
[19] = biological target: Neurogenic locus notch homolog protein 3 (Homo sapiens) (UniProt Q9UM47); assay: small molecules binding NOTCH3 protein – biochemical, 635/667 nm fluorescence, primary screen (AID 1096); conditions: small-molecule microarray, 635 nm fluorescence, higher = more signal
[20] = probe aEGFR binding to arrayed compounds – biochemical, biotinylated probe, 635/667 nm fluorescence, primary screen (AID 1097); conditions: small-molecule microarray, higher = more signal;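 also: probe is a biotinylated anti-EGFR antibody binding compounds printed on slides; score combines fluorescence near 667 nm and signal to noise of each spot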

Sequence of Torsin-1A-interacting protein 2 (Homo sapiens) (Q8NFQ8 whole entry, looked up): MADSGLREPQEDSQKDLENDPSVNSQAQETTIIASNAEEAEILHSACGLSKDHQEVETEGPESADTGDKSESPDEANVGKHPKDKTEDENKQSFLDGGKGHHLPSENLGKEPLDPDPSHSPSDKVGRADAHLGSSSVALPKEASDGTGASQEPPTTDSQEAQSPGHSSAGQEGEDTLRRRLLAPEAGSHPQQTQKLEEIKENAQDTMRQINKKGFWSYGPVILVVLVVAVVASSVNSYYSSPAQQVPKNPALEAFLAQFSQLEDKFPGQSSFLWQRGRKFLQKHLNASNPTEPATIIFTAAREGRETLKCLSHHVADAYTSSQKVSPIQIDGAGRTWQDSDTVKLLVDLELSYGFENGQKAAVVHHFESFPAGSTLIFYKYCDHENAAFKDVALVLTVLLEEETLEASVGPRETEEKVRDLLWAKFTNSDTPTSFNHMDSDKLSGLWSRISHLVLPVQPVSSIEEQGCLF
Sequence of Neurogenic locus notch homolog protein 2 (Homo sapiens) (Q04721 whole entry, looked up, canonical isoform): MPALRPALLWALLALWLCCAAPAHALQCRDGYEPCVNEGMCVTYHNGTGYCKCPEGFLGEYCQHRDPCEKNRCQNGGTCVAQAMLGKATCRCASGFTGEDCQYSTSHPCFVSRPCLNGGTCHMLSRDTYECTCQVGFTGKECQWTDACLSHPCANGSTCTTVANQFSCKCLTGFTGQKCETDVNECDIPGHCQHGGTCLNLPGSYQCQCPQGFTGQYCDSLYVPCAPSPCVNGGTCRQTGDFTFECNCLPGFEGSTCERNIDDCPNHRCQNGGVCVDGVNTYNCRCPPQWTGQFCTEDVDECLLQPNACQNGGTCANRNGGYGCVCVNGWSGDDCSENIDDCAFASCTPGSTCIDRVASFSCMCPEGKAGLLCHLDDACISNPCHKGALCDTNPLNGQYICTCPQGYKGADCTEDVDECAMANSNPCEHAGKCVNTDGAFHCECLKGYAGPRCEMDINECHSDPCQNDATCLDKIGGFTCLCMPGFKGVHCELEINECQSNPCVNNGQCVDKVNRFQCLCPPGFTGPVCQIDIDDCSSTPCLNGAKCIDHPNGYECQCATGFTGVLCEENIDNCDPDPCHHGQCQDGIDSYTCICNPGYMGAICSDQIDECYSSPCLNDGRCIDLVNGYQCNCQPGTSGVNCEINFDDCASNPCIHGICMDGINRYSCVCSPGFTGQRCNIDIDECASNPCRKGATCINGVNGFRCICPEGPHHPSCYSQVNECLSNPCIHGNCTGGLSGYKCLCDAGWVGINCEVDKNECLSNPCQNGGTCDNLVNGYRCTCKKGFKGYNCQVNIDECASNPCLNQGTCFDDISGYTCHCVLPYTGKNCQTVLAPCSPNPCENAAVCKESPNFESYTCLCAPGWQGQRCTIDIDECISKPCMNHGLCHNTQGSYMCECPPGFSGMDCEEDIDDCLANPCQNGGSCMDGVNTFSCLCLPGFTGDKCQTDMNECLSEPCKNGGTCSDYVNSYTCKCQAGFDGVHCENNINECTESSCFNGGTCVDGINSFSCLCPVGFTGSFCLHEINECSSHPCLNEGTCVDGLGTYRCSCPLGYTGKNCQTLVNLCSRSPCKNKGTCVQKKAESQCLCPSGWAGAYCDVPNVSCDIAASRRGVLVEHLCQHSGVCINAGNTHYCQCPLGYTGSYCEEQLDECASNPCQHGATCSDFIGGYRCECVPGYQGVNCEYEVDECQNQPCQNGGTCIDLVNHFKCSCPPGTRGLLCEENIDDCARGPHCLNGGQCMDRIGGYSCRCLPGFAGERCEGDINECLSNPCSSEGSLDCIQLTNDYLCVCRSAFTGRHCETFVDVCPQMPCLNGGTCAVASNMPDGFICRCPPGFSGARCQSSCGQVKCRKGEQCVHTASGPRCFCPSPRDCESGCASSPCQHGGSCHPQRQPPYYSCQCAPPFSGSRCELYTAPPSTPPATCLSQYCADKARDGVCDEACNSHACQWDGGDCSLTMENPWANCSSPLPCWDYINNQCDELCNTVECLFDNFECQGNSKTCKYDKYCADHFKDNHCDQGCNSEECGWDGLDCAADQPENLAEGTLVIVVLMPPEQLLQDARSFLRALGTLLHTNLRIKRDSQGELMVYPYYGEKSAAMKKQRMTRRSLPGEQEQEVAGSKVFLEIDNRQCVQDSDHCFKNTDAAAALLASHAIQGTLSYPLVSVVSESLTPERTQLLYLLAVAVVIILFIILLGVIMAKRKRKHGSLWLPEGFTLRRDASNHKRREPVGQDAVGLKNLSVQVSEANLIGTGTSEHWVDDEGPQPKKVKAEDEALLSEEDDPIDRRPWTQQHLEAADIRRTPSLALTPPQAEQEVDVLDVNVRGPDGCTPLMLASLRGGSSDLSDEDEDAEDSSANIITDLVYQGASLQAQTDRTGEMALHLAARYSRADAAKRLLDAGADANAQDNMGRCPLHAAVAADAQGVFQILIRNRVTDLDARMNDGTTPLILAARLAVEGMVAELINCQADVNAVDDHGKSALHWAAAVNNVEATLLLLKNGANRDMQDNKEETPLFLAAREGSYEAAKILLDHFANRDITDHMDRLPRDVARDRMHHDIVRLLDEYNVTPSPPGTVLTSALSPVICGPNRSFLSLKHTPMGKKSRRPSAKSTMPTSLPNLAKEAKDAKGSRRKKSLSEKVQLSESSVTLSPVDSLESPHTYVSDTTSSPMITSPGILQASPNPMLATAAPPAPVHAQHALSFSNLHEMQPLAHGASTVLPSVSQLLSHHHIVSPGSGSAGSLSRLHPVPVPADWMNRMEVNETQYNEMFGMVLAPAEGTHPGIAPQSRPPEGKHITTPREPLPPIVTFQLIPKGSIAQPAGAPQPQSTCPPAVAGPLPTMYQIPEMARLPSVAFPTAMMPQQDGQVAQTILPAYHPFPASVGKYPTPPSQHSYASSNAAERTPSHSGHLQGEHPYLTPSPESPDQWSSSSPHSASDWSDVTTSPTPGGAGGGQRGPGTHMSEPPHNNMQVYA
Sequence of Pro-neuregulin-1, membrane-bound isoform (Homo sapiens) (Q02297 whole entry, looked up, the tested form may be a part, canonical isoform): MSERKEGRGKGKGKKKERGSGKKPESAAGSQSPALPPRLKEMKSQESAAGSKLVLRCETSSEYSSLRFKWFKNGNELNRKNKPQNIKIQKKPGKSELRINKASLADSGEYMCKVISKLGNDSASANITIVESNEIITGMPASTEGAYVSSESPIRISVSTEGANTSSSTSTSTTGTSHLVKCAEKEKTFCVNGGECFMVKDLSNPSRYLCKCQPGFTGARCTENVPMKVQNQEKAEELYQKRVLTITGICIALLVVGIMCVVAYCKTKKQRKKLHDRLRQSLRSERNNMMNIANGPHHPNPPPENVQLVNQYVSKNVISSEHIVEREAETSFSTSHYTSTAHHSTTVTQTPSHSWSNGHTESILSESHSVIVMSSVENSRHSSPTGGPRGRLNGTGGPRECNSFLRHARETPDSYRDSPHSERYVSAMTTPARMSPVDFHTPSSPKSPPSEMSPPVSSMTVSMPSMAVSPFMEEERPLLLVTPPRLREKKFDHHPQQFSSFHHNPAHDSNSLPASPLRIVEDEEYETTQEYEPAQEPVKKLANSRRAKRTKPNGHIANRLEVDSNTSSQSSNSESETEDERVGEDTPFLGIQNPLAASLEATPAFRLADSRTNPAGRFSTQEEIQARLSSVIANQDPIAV

| SMILES | composite z-score [1] | composite z-score [2] | composite z-score [3] | composite z-score [4] | composite z-score [5] | composite z-score [6] | composite z-score [7] | z-score [8] | composite z-score [9] | composite z-score [10] | composite z-score [11] | z-score [12] | z-score [13] | z-score [14] | composite z-score [15] | z-score [16] | composite z-score [17] | composite z-score [18] | composite z-score [19] | composite z-score [20] |
| --- | --- | --- | --- | --- | --- | --- | --- | --- | --- | --- | --- | --- | --- | --- | --- | --- | --- | --- | --- | --- |
| CC(=O)NCCCC[C@@H]1NC(=O)[C@@H]2C[C@H](C(=O)NCc3ccc(F)cc3)[C@H](c3ccc(O)cc3)N2C1=O | 0.114 | 0.798 | 0.0377 | 0.639 | -0.326 | 0.772 | 1.47 | -0.0693 (inactive) | -0.21 | -0.0994 | 1.54 | -0.36 (inactive) | -1.36 (inactive) | -0.713 (inactive) | 2.41 | 1.53 (inactive) | -0.128 | 1.67 | 0.208 | -0.122 |
| Cc1ccc(S[C@]2(C(=O)NCC(C)C)CC(=O)N(Cc3ccccc3)[C@@H]2c2ccc(CO)cc2)cc1 | 0.148 | -0.674 | -0.076 | 0.146 | -0.967 | -0.431 | 0.221 | -3.05 (inactive) | 0.161 | -0.226 | 0.744 | -1.14 (inactive) | -1.14 (inactive) | -0.256 (inactive) | 1.86 | -0.579 (inactive) | 0.189 | -0.779 | -0.331 | -0.236 |
| COc1ccc([Si](C)(C)[C@@H]2[C@@H](CCO)O[C@]3(C(=O)N(Cc4ccc(N5C(=O)c6cccc7cccc5c67)cc4)c4ccccc43)[C@H]2C)cc1 | 0.458 | 0.23 | -0.0566 | -0.383 | -0.35 | 0.995 | 0.695 | -3.01 (inactive) | -0.292 | -0.189 | 0.856 | 1.41 (inactive) | 1.54 (inactive) | 35.5 (active) | 0.854 | 0.631 (inactive) | -0.0728 | -0.753 | -0.017 | -0.208 |
| C=CCNC(=O)[C@H]1[C@@H]2C(=O)O[C@@H](c3ccccc3)[C@@H](c3ccccc3)N2[C@@H](c2ccc(O)cc2)[C@]12C(=O)Nc1ccc(C#Cc3ccc(OC)cc3)cc12 | -0.523 | 0.396 | -0.0158 | 0.357 | 1.27 | 0.384 | 1.07 | 0.0523 (inactive) | 0.786 | 0.473 | 1.49 | -0.209 (inactive) | 1.14 (inactive) | 0.832 (inactive) | 2.86 | -0.451 (inactive) | 0.369 | 0.41 | 1.12 | 0.469 |
| O=C1OCCC=C[C@H]2OC34C=CCN(CCN5CCOCC5)C(=O)[C@H]3N(CCO)C(=O)[C@@H]4C12 (stereo not given in full) | -0.217 | 1.12 | -0.179 | 0.127 | -0.621 | -0.714 | 0.916 | -0.0663 (inactive) | -0.569 | -0.489 | 0.134 | -0.698 (inactive) | -0.518 (inactive) | -0.482 (inactive) | -0.114 | 0.0484 (inactive) | -0.145 | 0.922 | 0.439 | -0.23 |
| CCCC[C@H]1OB(O)C[C@H]2C1=C(COc1ccccc1)C[C@H]1C(=O)N(Cc3ccccc3)C(=O)[C@H]12 | -0.331 | -0.413 | -0.0434 | 0.418 | 0.0238 | 0.117 | 1.07 | 0.132 (inactive) | -0.0344 | 0.0623 | 0.385 | -1.87 (inactive) | -1.54 (inactive) | -1.6 (inactive) | 1.33 | 0.194 (inactive) | -0.121 | 1.51 | 0.862 | -0.0828 |
| CC(C)(C)OC(=O)CC[C@@]1(C(=O)N2CCOCC2)N=C(c2ccc(OCCCO)cc2)O[C@@H]1c1ccccc1N=[N+]=[N-] | 0.0033 | 1.13 | 0.213 | 0.883 | 1.43 | 1.75 | 1.29 | 0.97 (inactive) | 1.57 | 0.142 | 1.53 | 0.501 (inactive) | -0.165 (inactive) | 0.404 (inactive) | 3.67 | 1.29 (inactive) | 0.0769 | 0.952 | 1.06 | 0.127 |
| COC(=O)[C@@]1(Cc2ccc(OC)cc2)[C@H]2c3cc(C(=O)N4CCCC4)n(C[C@H](O)CO)c3C[C@H]2CN1C(=O)c1ccccc1 | 0.288 | -0.0909 | 0.198 | 0.673 | 1.13 | 1.17 | 0.531 | 1.13 (inactive) | 0.488 | 0.0749 | -0.448 | 0.659 (inactive) | 1.13 (inactive) | 0.454 (inactive) | 2.4 | -0.0765 (inactive) | 0.0069 | -0.533 | 0.355 | -0.175 |
| O=C1c2ccccc2[C@@]2(Cc3ccccc3N(Cc3ccccc3)C2=O)[C@H](c2ccc(CO)cc2)N1Cc1ccccc1C(F)(F)F | 0.178 | -1.44 | -0.083 | -0.236 | -0.233 | 0.363 | 0.114 | -0.366 (inactive) | -0.0954 | -0.125 | -0.325 | 0.376 (inactive) | -0.666 (inactive) | -1.11 (inactive) | 2.03 | 0.127 (inactive) | -0.222 | -0.848 | 0.117 | -0.243 |
| COC(=O)[C@@]1(Cc2ccc(OC)cc2)[C@H]2c3cc(C(=O)N4CCCC4)n(CCN4CCOCC4)c3C[C@H]2CN1C(=O)c1ccccc1 | 2.56 | 0.553 | 1.01 | 1.47 | 1.59 | 2.23 | 1.37 | 0.877 (inactive) | 2.71 | 3.48 | 0.57 | -0.674 (inactive) | 1.15 (inactive) | -1.32 (inactive) | 3.66 | -0.22 (inactive) | 1.73 | 0.398 | 0.937 | 1.23 |
